For 59 molecules, INHIBITION results are on record in ChEMBL document CHEMBL4513216, “Probing the Open Global Health Chemical Diversity Library for Multistage-Active Starting Points for Next-Generation Antimalarials” (ACS Infect Dis, 2020).

Out of some 65,000 compounds screened, about 2,100 (3.2%) showed an effect of 50% or more. The median lay at about -52%. The entries come from a sample that favours strong results as a whole.

The experiment deals with Plasmodium falciparum. Nature of the experiment: Screen against P. falciparum Asexual Blood Stage (ABS), at 5uM. It is filed as functional, Dd2. The settings on record: tested at 5 uM.
As to `CN(C)CCN1CCCC12CCCN(Cc1ccoc1)C2` (centres undefined), the INHIBITION is given as 68.1%.

For the molecule `Cc1cc(C(=O)N2CCCC(N3CCNC3=O)C2)nn1C(C)(C)C` (centres undefined), the INHIBITION is recorded as -37.9%.

With `CN1CCN(Cc2ccccc2CNC(=O)c2ccc(Br)cc2F)CC1`, the INHIBITION was 48.8%.

On to `O=S(=O)(C1CC1)N1CC[C@]2(C[C@@H](Oc3ncccc3F)CO2)C1`, for which the INHIBITION was -24.1%.

In the case of `CCc1cc(NCCc2cccnc2)n2nc(C)c(C)c2n1`, the INHIBITION is recorded as -108.7%.

In the case of `COCC(=O)N(C)Cc1ccc(F)c(F)c1`, the INHIBITION worked out at -52.4%.

On to `CCC(=O)N1CCC2(CC1)C(c1cccnc1)CC(=O)N2CCOC` (centres undefined), for which the INHIBITION is recorded as -104%.

In the case of `Cc1ccc(CN(Cc2cccnc2)C2CC(C)(C)NC(C)(C)C2)s1`, the INHIBITION is listed as 69.6%.

On to `CN(Cc1ccco1)[C@@H]1CN(Cc2ccoc2)C[C@@H]2CCCO[C@@H]21`, for which the INHIBITION stood at 60.3%.

On to `COc1ccc(-n2ncc3c2NC(=O)CSC3CC(C)C)cc1` (centres undefined), for which the INHIBITION is recorded as -124%.

On to `CC(=O)N1CCO[C@@H]2CN(S(=O)(=O)C3CC3)C[C@@H]2C1`, for which the INHIBITION is -114%.

In the case of `c1ccc(C[C@H]2CN(Cc3nccs3)CC[C@H]2OCC2CC2)cc1`, the INHIBITION was 40.9%.

As for `COc1ccc2c(c1)C(NCCc1c(C)noc1C)CCCO2` (centres undefined), the INHIBITION amounted to 32.9%.

Consider `CN(C)CCN1CCOCC2(CCCN(C(=O)c3ccccn3)C2)C1` (centres undefined), for which the INHIBITION is on record as -26.3%.

For `O=C1CCC2(CCCN(C(=O)c3cnccn3)CC2)N1` (centres undefined), the INHIBITION is on record as 51.9%.

Take `CS(=O)(=O)NC[C@H]1Cn2c(-c3ccc(F)cc3)cnc2CO1`: the INHIBITION is on record as -34.5%.

Take `O=C(c1occc1CN1C(=O)Cc2ccccc21)N1CC(O)C1`: the INHIBITION is given as -89.1%.

As to `O=C(c1ccc(Cl)cc1)N1CCC(N2CCNC2=O)CC1`, the INHIBITION is -169%.

Consider `Cc1nc(NCC2CC2)nc2c1COCC21CCN(S(=O)(=O)C2CC2)C1` (centres undefined), for which the INHIBITION was 12.5%.

As for `Cc1ccc(N2CCC3(CC2)CCN(C2CCOCC2)CC3)nn1`, the INHIBITION turned out to be -77.4%.

As for `CCn1ccnc1CNCC(c1ccc(C)s1)N1CCOCC1` (centres undefined), the INHIBITION was 54.1%.

On to `Cc1ccc(CN2C(=O)CCC23CCC(NCC2CCOC2)CC3)cc1` (centres undefined), for which the INHIBITION was -1.23%.

For `O=C(NCCn1cccc1)C(c1ccccc1)N1CCCC1` (centres undefined), the INHIBITION stood at 54.4%.

For `COCCN1C[C@@H]2[C@@H](OC)CCN(Cc3cccs3)[C@@H]2C1`, the INHIBITION stood at 66.1%.

As for `CSc1nccc(N2CCC3(CCCN(CCc4ccccc4)C3)C2)n1` (centres undefined), the INHIBITION came out at 50.1%.

On to `O=C(Nc1ccccc1Cn1cccn1)N1CCCC(N2CCCC2)C1` (centres undefined), for which the INHIBITION is -31.7%.

Turning to `Cc1cnn(CCNCc2csc(-c3ccccc3)n2)c1`, the INHIBITION was determined as 66.6%.

As for `c1cc(CNCc2ccc(-n3cncn3)nc2)cc(OC2CCCC2)c1`, the INHIBITION is -6.1%.

Take `CCn1cc(CNC(=O)CCn2ncc3c(Cl)cccc32)cn1`: the INHIBITION is on record as -21.7%.

In the case of `NC(=O)C1CCN(C(=O)c2ccc(OCc3cscn3)cc2)CC1`, the INHIBITION is -12.2%.

For the molecule `C1CC(c2noc(C3CC3)n2)N(Cc2nnc(C3CC3)o2)C1` (centres undefined), the INHIBITION was -1.02%.

For the molecule `COCCOCC1(CNCc2ccc(F)cc2)C[C@@H](O)[C@@H](O)C1` (some centres undefined), the INHIBITION is 63.6%.

Regarding `CNC(=O)CNC1CC2(CCN(c3ncccn3)CC2)c2ccccc21` (centres undefined), the INHIBITION is given as -84.5%.

On to `COc1cccc(C2CCCN2CCCNS(C)(=O)=O)c1` (centres undefined), for which the INHIBITION is given as -0.589%.

On to `Nc1nc(NCCO)cc(N2CCc3c([nH]c4ccccc34)C2)n1`, for which the INHIBITION was 61.3%.

Regarding `Cc1cc(C)nc(Nc2cc(C)nc(C3CCN(C(=O)CO)C3)n2)n1` (centres undefined), the INHIBITION is given as -74.1%.

For the molecule `CN(C)CC(=O)N1CCC2(CC(=O)N(c3cccc(C#N)c3)C2)C1` (centres undefined), the INHIBITION is -30%.

`CCCc1nc2c(c(C)c(C)n2Cc2ccccn2)c(N)c1CC`: the INHIBITION is 59.4%.

Turning to `O=C(CCCNCc1ccc(Cl)c2cccnc12)NC1CC1`, the INHIBITION was 11.3%.

`CC(NC(=O)NCCCn1cncn1)c1ccncc1` (centres undefined): the INHIBITION is -85.1%.

As for `Cc1ncc(CN(C)CCO)c2cc(C(=O)c3ccc(Br)cc3)oc12`, the INHIBITION was 49.9%.

For `CC(OCC1CC1)C(=O)Nc1ncn(CC(=O)N2CCCCCC2)n1` (centres undefined), the INHIBITION is on record as 36.5%.

Take `Cc1cnn(CCNCc2csc(-c3ccco3)n2)c1`: the INHIBITION worked out at 54.9%.

Turning to `COc1ccc(N2CCN(CC(O)c3cc(C)ccc3C)CC2)cc1` (centres undefined), the INHIBITION is on record as 31.4%.

As for `COc1ccc(-c2nc(C)cc(SCC(N)=O)n2)cc1`, the INHIBITION is recorded as -104%.

In the case of `Cc1cc(C)c(C(=O)NC(CN2CCCC2)c2ccccc2)c(=O)[nH]1` (centres undefined), the INHIBITION was -88.9%.

For the molecule `CC1(c2ccccc2)CCCN(Cc2nnc(-c3cccnc3)o2)C1` (centres undefined), the INHIBITION is reported as -119%.

For the molecule `CSc1ccc(CNC2(c3ccc(F)cc3)CCOCC2)cc1`, the INHIBITION was 31.4%.

On to `Cn1cc(CCNCc2cc(Cl)c3c(c2)OCCO3)cn1`, for which the INHIBITION was -26.6%.

`Cc1nc(-c2c(C)noc2C)cc(C2CCN(CC(=O)N(C)C)CC2)n1`: the INHIBITION was -74%.

`Cc1cc(C[C@@H]2CCC[C@H]2NCc2ccccc2C(F)(F)F)on1`: the INHIBITION was 15.6%.

As to `O=S(=O)(c1cccs1)N1Cc2nc(CN3CCCC3)oc2C1`, the INHIBITION is recorded as -84.5%.

`Cc1ccc(S(=O)(=O)NCC2(O)CCOc3ccccc32)s1` (centres undefined): the INHIBITION was -36.2%.

With `CC(C)CC1CC(=O)Nc2c1cnn2Cc1ccco1` (centres undefined), the INHIBITION is reported as -129%.

On to `Cc1noc(C)c1CN1CCN(CCN(C)C)c2ncccc2C1`, for which the INHIBITION is given as 23.7%.

For `COc1ccc2c(c1)C(=O)NC1(CC2)CCN(Cc2ccccn2)C1` (centres undefined), the INHIBITION was -30.5%.

Consider `Cc1nccc(-c2cccc(NCC(=O)N3CCCC(C)C3)c2)n1` (centres undefined), for which the INHIBITION is -103%.

Regarding `COCCN1CCOCC12CCN(C(=O)c1c[nH]c3ccccc13)CC2`, the INHIBITION is reported as -122%.

For `CC(C)NC(=O)Nc1ccc(CNCc2ccc(OC(F)F)cc2)cc1`, the INHIBITION is recorded as -97.1%.
